Results on 61 sequences are retold here after the supplement of paper PMC11417369.

Whole data set: some 25,000 sequences, median “ln(normalized median fluorescence intensity)” near 9.7, cut for the highest 2% near 11. The list comes from a sample in which the highest values are over-represented; it also holds similar and randomly drawn sequences.

The test system of this experiment is PfAP2-HC AP2 domain (GST-tagged). As to the kind of experiment: gcPBM binding intensity (ln(normalized median fluorescence intensity)); higher = stronger DNA binding. Put shortly:
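Probes on an Agilent 4 × 180k array were primer-extended, double-stranded and 36 bp long, taken from intergenic genomic regions, with negative controls added. GST-tagged P. falciparum DNA-binding domains from E. coli, about 25 μg on average, were applied to the array for 1 h in 1× PBS containing 1% milk, 0.2 mg/ml BSA, 0.5% salmon testes DNA and 0.03% Triton X-100. Binding intensity, obtained after Alexa488 anti-GST antibody detection and a 488 nm scan, is the highest Masliner-normalised natural-log median intensity across replicate spots of either probe orientation.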
For the sequence “TAACTTAAATAATACATACACACATGTACATACAGA [CACACA_site1594]”, the “gcPBM binding intensity (ln)” value turned out to be 10.2.

Turning to “ATTAGGATATATTAAAGTACTAATATAATACATTTT [XGTACX_site7386]”, the “gcPBM binding intensity (ln)” value turned out to be 9.55. The result for “AAACATAAGAGACACACACACATATATAAATAAATA [CACACA_site7674]” reads 10.5; that for “TACACGCATAGACACACACACACACGCATATAAATA [CACACA_site6446]”, 11.3. The result for “ATTAAATAAAATCATGCACACAATATATATTTTAAG [CACACA_site2495]” reads 9.71. The figure for “TACACAAGCAGACACACACACATATATATATATATA [CACACA_site1270]” is 10.2; for “CATTTACATGCCAACATGCACTGAACAATCTTTATA [GTGCAC_site9797]” it is 9.68; for “GCATACATCAAGCACACACACACACGCACACGCACA [CACACA_site6311]” it is 11.3. With “TATATATCAATATACACACACACATATTTATTTATA [CACACA_site6858]”, the “gcPBM binding intensity (ln)” value worked out at 10.4. The figure for “AGCACACGCAGACACACACACACACGCACACGCACA [CACACA_site6306]” is 11.6. The result for “TATATACACAAACACACACACACATACACCCACATA [CACACA_site8504]” reads 10.8; that for “TAAACATACAGATACACACACACACCCACAGAGACA [CACACA_site4429]”, 10.6; that for “AAAAAATACAGACACACACACACACGCATATAAATA [CACACA_site7644]”, 10.8. In the case of “AAAAATTTTTTTTCATTTGTTTTTATTCCGTAAAAA [CACACA_negctrl_site1217]”, the “gcPBM binding intensity (ln)” value is 9.17. For “AATAAAAAAATAAAATGTACATACAAATAAATAAAT [XGTACX_site5153]”, the “gcPBM binding intensity (ln)” value came out at 9.9. The figure for “ACACAAAAATAGTTTTTTATATTGTTAACCTTATAT [XGTACX_negctrl_site123]” is 9.71; for “CACCCATACACATACAAACACACATTCTATATATAT [CACACA_site1600]” it is 10.1; for “TATATATATATATAAACACACATAAATATAAATATA [CACACA_site1121]” it is 9.88. The figure for “TTATATATTTTTAGGTGTACTTTTTTTTTTTTTTTT [XGTACX_site8164]” is 9.54; for “ATGTAACATAGGAAATGTACATATAAATATAATTTA [XGTACX_site6452]” it is 9.77; for “TTATTCTTTTAATATACACACTTTGTCTTTTCGCGC [CACACA_site5525]” it is 9.9.

As for “AATGAACTCACGAGCACACACACACCGATATATATA [CACACA_site4710]”, the “gcPBM binding intensity (ln)” value came out at 11. The figure for “TTTTTTTAAAACAAAAAAAAAAAAAAAAAAAAAAAA [TGCATGCA_negctrl_site418]” is 8.22; for “ATAAAAATGGTGTTAACACACACATATATATATATA [CACACA_site8089]” it is 9.83; for “TAATAATACCCAAGCACACACACACCCATATATATA [CACACA_site4831]” it is 10.6. The figure for “GGCATACACAGACACACACACACACCCACATATATA [CACACA_site591]” is 11.2. Regarding “TAAAACATAAGAGACACACACACATATATATATATA [CACACA_site3643]”, the “gcPBM binding intensity (ln)” value is 10.9. For “CGCACTAAAAAACACACACACACACCCATATATATA [CACACA_site4152]”, the “gcPBM binding intensity (ln)” value was 11. The result for “ACTCATAAAAATAGATGTACTTTAATAATTTGATTT [XGTACX_site8763]” reads 9.48; that for “TAATAAAACATATATACACACATTATAAATACATAT [CACACA_site5014]”, 10; that for “AAAACATACATATATACACACATATATATATATATA [CACACA_site1852]”, 10.3.

As to “ACAAAAAAAAAAAAAATACACACACATAAAAAAAAA [TGCATGCA_negctrl_site333]”, the “gcPBM binding intensity (ln)” value stood at 10.2. The result for “TTTAAGCAAAAACACACACACATATATATATATATA [CACACA_site349]” reads 11.1. For the sequence “AAAAAAAAAAAAAACACACACACAAGAGTATATAAA [CACACA_site6580]”, the “gcPBM binding intensity (ln)” value was determined as 11.1. The figure for “GATATGGAATATATGTGTACATATATATATATTATA [XGTACX_site1724]” is 9.77. The figure for “AAAGATAAAAAAAGTACACACACACCGATATATATA [CACACA_site9006]” is 10.6. The figure for “CAAGGAACCAGACACACACACATAAATGTATATATA [CACACA_site752]” is 10.2; for “CGCGCACACGGACACACACACACACGGATATAAATA [CACACA_site7102]” it is 11.3; for “ATATACTTTTTTTTTTTTTTTTTAACGTTATTTATG [CACACA_negctrl_site1277]” it is 9.64. On to “CAAGAAAAGAAACACACACACATATATATATATATA [CACACA_site3881]”, for which the “gcPBM binding intensity (ln)” value worked out at 11.2. The result for “TTTTCTTTTTTGAACTGTACGCGTAAATTTAAAAAG [XGTACX_site882]” reads 9.36; that for “TTTTGAATATGGATCTTATATATATTAAATAAATAA [CACACA_negctrl_site344]”, 9.09.

Turning to “ATATATACAAGTATTTTTTTTTCAAACATTATTTTT [CACACA_negctrl_site1808]”, the “gcPBM binding intensity (ln)” value amounted to 9.68.

For the sequence “TTTTTTAAAAAAGTTTTCTGTATTTATATATATATA [CACACA_negctrl_site31]”, the “gcPBM binding intensity (ln)” value worked out at 9.48. With “AAAAAAACAACATGCACACGCACACCCAAAAAAAGC [CACACA_site72]”, the “gcPBM binding intensity (ln)” value amounted to 10.7. The result for “AATTAAATTACTTATACACACATAAAATGCCTGTAT [CACACA_site6597]” reads 9.84; that for “CACATACATATATACACACACAAAATAATAAAATAA [CACACA_site2308]”, 10.4.

With “AAAAAAAATAGACACACACACATACACATAAATATA [CACACA_site7742]”, the “gcPBM binding intensity (ln)” value came out at 10.5. The result for “AAAAAAAAAAAAAAAACACACACAACACCCATACCT [CACACA_site9208]” reads 10.4; that for “AAAAAATATATTAAGGCACACACATACATATATATA [CACACA_site9239]”, 10.2; that for “AAAAAAAAAAAAAACACACACACACCCACATATACA [CACACA_site2663]”, 10.6. “AATAAGCATAGACACACACACAAAAAAAAAAAAAAA [CACACA_site6476]”: the “gcPBM binding intensity (ln)” value was determined as 10.1. Regarding “AAAAAAAACGGACACACACACATAAATATATATAAA [CACACA_site4260]”, the “gcPBM binding intensity (ln)” value was found to be 11.3. The figure for “AAAAAAAAAAGACACACACACATAGACCTCCAATAG [CACACA_site7646]” is 10.5; for “AATTTTTTATTAAACACACAAACATATATATATATA [CACACA_site1937]” it is 9.66. The result for “AGAAGGTAAAAACACACACACACATACAAAAAAAAA [CACACA_site3767]” reads 10.7; that for “ATAATAAGCAGACACACACACACAAAAAAAAAAAAA [CACACA_site6477]”, 11. The figure for “TATGTTTTTCGGTATGCATGCATATGCTTAATAATA [TGCATGCA_site184]” is 9.55.

As to “ATATGTTACAGACACACACACACATAAAAAAACAAA [CACACA_site3248]”, the “gcPBM binding intensity (ln)” value is 11.1. The result for “AAATAACACATATATACACACATATAAATATAATAT [CACACA_site2692]” reads 10.3; that for “ATACATATGTATATTTGTACATATTAGACAATCTTA [XGTACX_site6706]”, 9.37.
